# Several values for one entry are separate records, joined by “and”; a condition that tells them apart may be missing. Equal entries are not always repeated. The source holds several records for some structures; these can differ, active in one and inactive in another. Activity calls are given as the source filed them. Rule for the calls: active = hit-call score of the fitted dose curve at least 0.9, where 1 is the maximum; inactive = score below 0.9.
# Tests used:
# [1] = read-out: Matrix Metallopeptidase 3 (MMP3), MMP3 (gene 4314); assay: BSK_BF4T_MMP3: BioMAP Diversity Plus: BF4T Assay for Matrix Metallopeptidase 3 (MMP3) Biomarker Activity (AID 2284271); conditions: primary human bronchial epithelial cells with fibroblasts
# Summary of the method: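 MMP-3 level read by ELISA after 24 h chemical exposure of bronchial epithelial cell/dermal fibroblast co-cultures, fitted upward relative to DMSO. Parallel cultures stained with 0.1% SRB after TCA fixation gauge overt cytotoxicity.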
# [2] = read-out: Tissue plasminogen activator (tPA), PLAT (gene 5327); assay: BSK_BF4T_tPA: BioMAP Diversity Plus: BF4T Assay for Tissue plasminogen activator (tPA) Biomarker Activity (AID 2284272); conditions: primary human bronchial epithelial cells with fibroblasts
# Summary of the method: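 tPA level quantified by ELISA at 24 h post-treatment in bronchial epithelial/dermal fibroblast co-cultures, gain of signal scored against DMSO baseline. Parallel cultures stained with 0.1% SRB (560 nm) to flag overt cytotoxicity.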
# [3] = read-out: Plasminogen Activator Inhibitor-1 (PAI1), SERPINE1 (gene 5054); assay: BSK_BF4T_PAI1: BioMAP Diversity Plus: BF4T Assay for Plasminogen Activator Inhibitor-1 (PAI1) Biomarker Activity (AID 2284273); conditions: primary human bronchial epithelial cells with fibroblasts
# Summary of the method: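 PAI-1 levels quantified by ELISA 24 h post-dosing in bronchial epithelial cell plus dermal fibroblast cultures. Signal gain referenced to DMSO baseline. Sulforhodamine B total-protein staining of parallel wells checked cytotoxicity.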
# [4] = BSK_BF4T_SRB: Viability Assessment in the BioMAP Diversity Plus: BF4T Assay (AID 2284274); conditions: primary human bronchial epithelial cells with fibroblasts
# Summary of the method: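 Cytotoxicity measured as total protein: cells fixed with 10% TCA, stained with 0.1% SRB, read at 560 nm. Bronchial epithelial/dermal fibroblast co-culture, 24 h after dosing, with positive-direction fitting relative to DMSO.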
# [5] = read-out: urokinase Plasminogen Activator (uPA), PLAU (gene 5328); assay: BSK_BF4T_uPA: BioMAP Diversity Plus: BF4T Assay for urokinase Plasminogen Activator (uPA) Biomarker Activity (AID 2284275); conditions: primary human bronchial epithelial cells with fibroblasts
# Summary of the method: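 uPA levels measured by ELISA at 24 hours in BF4T cultures (bronchial epithelial cells plus dermal fibroblasts) and compared with DMSO; cytotoxicity tracked in parallel cultures by sulforhodamine B staining.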
# [6] = read-out: Matrix Metallopeptidase 9 (MMP9), MMP9 (gene 4318); assay: BSK_BF4T_MMP9: BioMAP Diversity Plus: BF4T Assay for Matrix Metallopeptidase 9 (MMP9) Biomarker Activity (AID 2284276); conditions: primary human bronchial epithelial cells with fibroblasts
# Summary of the method: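 MMP-9 levels were measured by ELISA after 24 h exposure of bronchial epithelial cell/dermal fibroblast co-cultures, with DMSO as baseline. Parallel cultures were stained with 0.1% SRB after TCA fixation, read at 560 nm, to flag overt cytotoxicity.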
# [7] = read-out: Interleukin-8 (IL8), CXCL8 (gene 3576); assay: BSK_IMphg_IL8: BioMAP Diversity Plus: IMphg Assay for Interleukin-8 (IL8) Biomarker Activity (AID 2284277); conditions: primary human endothelial cells with macrophages
# Summary of the method: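 IL-8 levels were measured by ELISA 24 h after dosing in primary human venular endothelial cell–macrophage cultures, referenced to DMSO; parallel SRB staining monitored overt cytotoxicity.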
# [8] = read-out: Intercellular Adhesion Molecule 1 (ICAM1), ICAM1 (gene 3383); assay: BSK_BE3C_ICAM1: BioMAP Diversity Plus: BE3C Assay for Intercellular Adhesion Molecule 1 (ICAM1) Biomarker Activity (AID 2284278); conditions: primary human bronchial epithelial cells;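 for outcome: cell-surface ICAM-1 protein level quantified by ELISA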
# Summary of the method: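 hu bronchial epithelial primary cells, 24 h cpd exposure, ICAM-1 ELISA; gain-of-signal fit vs DMSO baseline.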
# [9] = read-out: Interleukin-8 (IL8), CXCL8 (gene 3576); assay: BSK_BE3C_IL8: BioMAP Diversity Plus: BE3C Assay for Interleukin-8 (IL8) Biomarker Activity (AID 2284280); conditions: primary human bronchial epithelial cells
# Summary of the method: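 Primary human bronchial epithelial cells (BE3C system) were exposed to test chemical for 24 h, and IL-8 levels were then measured by ELISA. Activity was fitted in the positive (gain-of-signal) direction against a DMSO negative-control baseline.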
# [10] = read-out: Interferon-inducible T-cell alpha chemoattractant (ITAC), CXCL11 (gene 6373); assay: BSK_BE3C_ITAC: BioMAP Diversity Plus: BE3C Assay for Interferon-inducible T-cell alpha chemoattractant (ITAC) Biomarker Activity (AID 2284279); conditions: primary human bronchial epithelial cells
# Summary of the method: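 Steps: dose human bronchial epithelial cells with chemical; incubate 24 h; measure I-TAC by ELISA; fit endpoint in positive direction against DMSO control. Cytotoxicity was checked in parallel cultures by SRB staining at harvest.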
structure (smiles),measurement,setting,value
CCCCCCCCC(F)(F)C(F)(F)C(F)(F)C(F)(F)C(F)(F)C(F)(F)F,outcome,[1],inactive
same,outcome,[2],inactive
same,outcome,[3],inactive
same,outcome,[4],inactive
same,outcome,[5],inactive
same,outcome,[6],inactive
same,outcome,[7],inactive
same,outcome,[8],inactive
same,outcome,[9],inactive
FC1CC(F)(F)C(F)(F)C1(F)F (centres undefined),outcome,[1],inactive
same,outcome,[2],inactive
same,outcome,[3],inactive
same,outcome,[4],inactive
same,outcome,[5],inactive
same,outcome,[6],inactive
same,outcome,[7],inactive
same,outcome,[8],inactive
same,outcome,[10],inactive
same,outcome,[9],inactive
FC(F)(Br)C(F)(F)C(F)(F)C(F)(F)C(F)(F)C(F)(F)Br,outcome,[1],inactive
same,outcome,[2],inactive
same,outcome,[3],inactive
same,outcome,[5],inactive
same,outcome,[6],inactive
same,outcome,[7],inactive
same,outcome,[8],inactive
same,outcome,[9],inactive
FC(F)(F)C(F)(F)C(F)(F)C(F)(F)CCI,outcome,[2],inactive
same,outcome,[3],inactive
same,outcome,[5],inactive
same,outcome,[6],inactive
same,outcome,[7],inactive
same,outcome,[8],inactive
same,outcome,[9],inactive
CCCCCCOC(=O)c1ccccc1O,outcome,[8],inactive
same,outcome,[9],inactive
O=C(CC(=O)C(F)(F)C(F)(F)F)C(F)(F)F,outcome,[2],inactive
same,outcome,[3],inactive
same,outcome,[5],inactive
same,outcome,[6],inactive
same,outcome,[7],inactive
same,outcome,[8],inactive
same,outcome,[10],inactive
same,outcome,[9],inactive
OCCCC(F)(F)C(F)(F)C(F)(F)F,outcome,[2],inactive
same,outcome,[3],inactive
same,outcome,[5],inactive
same,outcome,[6],inactive
same,outcome,[7],inactive
same,outcome,[8],inactive
same,outcome,[9],inactive
O=C(O)C=C(C(F)(F)F)C(F)(F)F,AC50,[2],8.23 µM (active) and 1.27 µM (active)
same,outcome,[3],inactive
same,outcome,[5],inactive
same,outcome,[6],inactive
same,AC50,[7],6.29 µM (active) and 10.8 µM (active)
same,outcome,[8],inactive
same,outcome,[10],inactive
same,outcome,[9],inactive
CCO[Si](CCC(F)(F)C(F)(F)C(F)(F)C(F)(F)C(F)(F)C(F)(F)F)(OCC)OCC,outcome,[2],inactive
same,outcome,[3],inactive
same,outcome,[5],inactive
same,outcome,[6],inactive
same,outcome,[7],inactive
same,outcome,[8],inactive
same,outcome,[10],inactive
same,outcome,[9],inactive
CC(C)(C)C(=O)CC(=O)C(F)(F)C(F)(F)C(F)(F)F,outcome,[2],inactive
same,outcome,[3],inactive
same,outcome,[5],inactive
same,outcome,[6],inactive
same,outcome,[7],inactive
same,outcome,[8],inactive
same,outcome,[9],inactive
O=S(=O)(OCCOC(F)(F)F)C(F)(F)F,outcome,[2],inactive
same,outcome,[3],inactive
same,outcome,[5],inactive
same,outcome,[6],inactive
same,outcome,[7],inactive
same,outcome,[8],inactive
same,outcome,[9],inactive
C=CC(F)(F)C(F)(F)C(F)(F)C(F)(F)C(F)(F)C(F)(F)C(F)(F)C(F)(F)F,outcome,[2],inactive
same,outcome,[3],inactive
same,outcome,[5],inactive
same,outcome,[6],inactive
same,outcome,[7],inactive
same,outcome,[8],inactive
same,outcome,[9],inactive
O=C(O)C(F)(F)C(F)(F)C(F)(F)C(F)(F)C(F)(F)C(F)(F)C(F)(F)C(F)(F)C(F)(F)C(F)F,AC50,[2],9.23 µM (active) and 5.95 µM (active)
same,AC50,[3],39.7 µM (active) and 30 µM (active)
same,AC50,[5],41.3 µM (active) and 17.5 µM (active)
same,AC50,[6],21.4 µM (active) and 15.7 µM (active)
same,outcome,[7],inactive
same,AC50,[8],20.3 µM (active) and 21.1 µM (active)
same,outcome,[9],inactive
FC(F)(F)C(F)(F)C(F)(F)C(F)(F)C(F)(F)C(F)(F)C(F)(F)C(F)(F)CCS,outcome,[2],inactive
same,outcome,[3],inactive
same,outcome,[5],inactive
same,outcome,[6],inactive
same,outcome,[7],inactive
same,outcome,[8],inactive
same,outcome,[9],inactive
O=C(O)C(F)(F)C(F)(F)OC(F)(F)F,outcome,[2],inactive
same,outcome,[3],inactive
same,outcome,[5],inactive
same,outcome,[6],inactive
same,outcome,[7],inactive
same,outcome,[8],inactive
same,outcome,[9],inactive
C=CC(=O)OCC(F)(F)C(F)(F)C(F)(F)C(F)(F)C(F)(F)C(F)(F)C(F)(F)F,outcome,[2],inactive
same,outcome,[3],inactive
same,outcome,[5],inactive
same,outcome,[6],inactive
same,outcome,[7],inactive
same,outcome,[8],inactive
same,outcome,[9],inactive
C=CC(F)(F)C(F)(F)C(F)(F)C(F)(F)C(F)(F)C(F)(F)C(F)(F)C(F)(F)C=C,outcome,[2],inactive
same,outcome,[3],inactive
same,outcome,[5],inactive
same,outcome,[6],inactive
same,outcome,[7],inactive
same,outcome,[8],inactive
same,outcome,[10],inactive
same,outcome,[9],inactive
C=C(C)C(=O)OCC(F)(F)C(F)(F)C(F)(F)F,outcome,[2],inactive
same,outcome,[3],inactive
same,outcome,[5],inactive
same,outcome,[6],inactive
same,outcome,[7],inactive
same,outcome,[8],inactive
same,outcome,[9],inactive
O=C(O)C(F)(OC(F)(F)C(F)(OC(F)(F)C(F)(OC(F)(F)C(F)(F)C(F)(F)F)C(F)(F)F)C(F)(F)F)C(F)(F)F (centres undefined),outcome,[2],inactive
same,outcome,[3],inactive
same,outcome,[5],inactive
same,outcome,[6],inactive
same,outcome,[7],inactive
same,outcome,[8],inactive
same,outcome,[9],inactive
COC(=O)CCC(F)(F)C(F)(F)C(F)(F)C(F)(F)F,outcome,[2],inactive
same,outcome,[3],inactive
same,outcome,[5],inactive
same,outcome,[6],inactive
same,outcome,[7],inactive
same,outcome,[8],inactive
same,outcome,[9],inactive
FC(F)(F)C(F)(F)C(F)(F)C(F)(F)C(F)(F)C(F)(F)C(F)(F)C(F)(F)F,outcome,[2],inactive
same,outcome,[3],inactive
same,outcome,[5],inactive
same,outcome,[6],inactive
same,outcome,[7],inactive
same,outcome,[8],inactive
same,outcome,[9],inactive
FC(F)(F)C(F)(F)C(F)(F)CI,outcome,[2],inactive
same,outcome,[3],inactive
same,outcome,[5],inactive
same,outcome,[6],inactive
same,outcome,[7],inactive
same,outcome,[8],inactive
same,outcome,[10],inactive
same,outcome,[9],inactive
OCC(F)(F)C(F)(F)C(F)(F)C(F)(F)C(F)(F)C(F)(F)F,outcome,[2],inactive
same,outcome,[3],inactive
same,outcome,[5],inactive
same,outcome,[6],inactive
same,outcome,[7],inactive
same,outcome,[8],inactive
same,outcome,[9],inactive
FC(F)(F)C(F)(F)C(F)(F)C(F)(F)C(F)(F)C(F)(F)C(F)(F)Br,outcome,[2],inactive
same,outcome,[3],inactive
same,outcome,[5],inactive
same,outcome,[6],inactive
same,outcome,[7],inactive
same,outcome,[8],inactive
same,outcome,[9],inactive
OCC(F)(F)C(F)(F)C(F)(F)F,outcome,[2],inactive
same,outcome,[3],inactive
same,outcome,[5],inactive
same,outcome,[6],inactive
same,outcome,[7],inactive
same,outcome,[8],inactive
same,outcome,[9],inactive
Cc1ccc(S(=O)(=O)OCC(F)(F)C(F)(F)C(F)(F)C(F)(F)C(F)(F)C(F)F)cc1,outcome,[2],inactive
same,outcome,[3],inactive
same,outcome,[5],inactive
same,outcome,[6],inactive
same,outcome,[7],inactive
same,outcome,[8],inactive
same,outcome,[9],inactive
OCC(F)(F)C(F)(F)C(F)(F)C(F)F,outcome,[2],inactive
same,outcome,[3],inactive
same,outcome,[5],inactive
same,outcome,[6],inactive
same,outcome,[7],inactive
same,outcome,[8],inactive
same,AC50,[9],14.5 µM (active)
same,outcome,[9],inactive
CCCCC(CC)COP(=O)(O)OCC(CC)CCCC (centres undefined),AC50,[8],29 µM (active)
same,outcome,[8],inactive
same,AC50,[10],28.9 µM (active)
same,outcome,[9],inactive
O=C(O)C(F)(F)C(F)(F)C(F)(F)C(F)(F)F,outcome,[2],inactive
same,outcome,[3],inactive
same,outcome,[5],inactive
same,outcome,[6],inactive
same,outcome,[7],inactive
same,outcome,[8],inactive
same,outcome,[9],inactive
O=C(O)C(F)(F)C(F)(F)C(F)(F)C(F)(F)C(F)(F)C(F)(F)C(F)(F)C(F)(F)C(F)(F)C(F)(F)C(F)(F)C(F)(F)F,outcome,[2],inactive
same,outcome,[3],inactive
same,outcome,[5],inactive
same,outcome,[6],inactive
same,outcome,[7],inactive
same,outcome,[8],inactive
same,outcome,[9],inactive
